Only some compounds are listed: those with a hit (about 7.6% of all), similar ones and a draw of the others.
Giardia killer: Giardia lamblia killing | Giardia lamblia trophozoite viability | activity change, % at 7.66 µM, hits read low | actives 0.15% (n = 340,000); in the data active means activity change below about -80%; inconclusive means between about -30% and that limit;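 further: parasites exposed to compound for two days anaerobically before the ATP read; on the % scale 0 is the no-effect control and ±100 the full control effect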
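Anaerobic 48 hrs incubation at 37 deg C of 100 trophozoites/well with test compounds; ATPLite 1-Step luminescence, 15-30 min RT, reports cellular ATP as viability.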
p53 reactivation: re-activators of mutant p53. H1299 p53-A138V BP100-luciferase reporter, luminescence, 24 h. Potency, µM (top dose mostly 92.2 µM), inactives show at the top dose activity change, positive = activation, hits mostly activators. actives 0.063% (n = 320,000); further: potency means the concentration at half of the fitted maximal effect; % of control where 0% means no effect; nearly all actives have a fitted effect of over 45% in size
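p53-null H1299 cells stably carrying temperature-sensitive p53-A138V and a BP100-luciferase reporter were pinned with compounds (4-point, 1:5 series) and held 24 hrs at 37 deg C. Luminescence was read 10 min after detection reagent.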
VP16 counter: Gal4-VP16 reporter inhibition counter-screen; Potency, µM (doses to about 53.6 µM), inactives show at the top dose activity, negative = inhibition, usual class: inhibitors; actives 3.5% (n = 310,000); Drosophila S2 Gal4-VP16 UAS-luciferase, luminescence, 20 h;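 further: Gal4-VP16 expression switched on by copper sulfate through the metallothionein promoter; potency means the concentration at half of the fitted maximal effect; on the % scale 0 is the no-effect control and ±100 the full control effect; nearly all actives have a fitted effect of over 50% in size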
ELG1 repair inh: ELG1-dependent DNA repair inhibition. HEK293T ELG1-luciferase reporter, luminescence, 16 h; DNA damage induced by 5-fluorouridine. Potency, µM (highest dose often 46.1 µM), for inactives: at the top dose activity change, negative = inhibition, most hits filed as inhibitors. actives 2.3% (n = 330,000); further: potency means the concentration at half of the fitted maximal effect; on the % scale 0 is the no-effect control and ±100 the full control effect; nearly all actives have a fitted effect of over 55% in size
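Reporter activity after DNA damage by 5-fluorouridine is monitored. Compound-treated cells incubate 16 hr at 37 °C, then ONE-Glo is added for 30 min before luminescence reading.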
RORg inh: inhibitors of mouse ROR gamma transcriptional activity. Drosophila S2 Gal4-RORgamma UAS-luciferase reporter, 20 h. Potency, µM (top dose mostly 53.6 µM), without a hit: at the highest dose activity change, negative = inhibition, usual class: inhibitors. actives 5.4% (n = 310,000); further: potency means the concentration at half of the fitted maximal effect; on the % scale 0 is the no-effect control and ±100 the full control effect; nearly all actives have a fitted effect of over 60% in size
Target sequence (P51450 whole entry, looked up, the tested form may be a part): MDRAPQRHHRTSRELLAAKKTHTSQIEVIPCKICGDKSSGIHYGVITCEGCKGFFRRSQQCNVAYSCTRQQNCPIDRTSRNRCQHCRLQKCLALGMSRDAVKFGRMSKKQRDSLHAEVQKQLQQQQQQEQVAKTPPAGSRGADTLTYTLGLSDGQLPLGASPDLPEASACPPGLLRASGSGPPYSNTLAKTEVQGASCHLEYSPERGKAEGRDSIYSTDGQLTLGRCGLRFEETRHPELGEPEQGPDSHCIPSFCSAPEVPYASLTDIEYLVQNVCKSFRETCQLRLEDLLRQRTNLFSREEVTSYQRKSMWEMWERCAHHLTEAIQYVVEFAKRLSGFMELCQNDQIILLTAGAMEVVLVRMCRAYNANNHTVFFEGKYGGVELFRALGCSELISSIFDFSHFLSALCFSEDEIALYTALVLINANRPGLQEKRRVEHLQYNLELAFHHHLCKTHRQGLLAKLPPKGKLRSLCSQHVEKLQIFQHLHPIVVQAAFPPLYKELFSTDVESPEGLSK
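Drosophila Schneider cells stably carrying a metallothionein-driven Gal4 DBD–ROR gamma fusion and a UAS-Photinus luciferase reporter were exposed to compound for 1 hr, then induced with copper sulfate (700 uM final) for 20 hr at ambient temperature before luminescence reading.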
BRCA1 expr up: BRCA1 expression activation. MCF7-BRCA1-FFLuc reporter, luminescence, 48 h; response scale: scaled: vehicle 0%, 10 µM genistein 100%. Potency, µM (series often up to 46.1 µM), for the others: at the highest dose activation, hits mostly activators. actives 1.1% (n = 380,000). AID 624202; further: potency means the concentration at half of the fitted maximal effect; nearly all actives have a fitted effect of over 80% in size
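Quantitative HTS in MCF7 cells stably reporting BRCA1 expression via firefly luciferase. Compound treatment lasts 48 h at 37 °C in phenol-red free MEM. Activation is expressed relative to genistein at 10 microM and DMSO.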
An asterisk follows results filed as active; ? = inconclusive; . = no result given; [ ] = dose if it differs, or a comment. Unless noted, the call rests on the fitted dose curve; in most records, active means well fitted curve in the direction sought with a large enough effect; inconclusive means small, poorly fitted or top-dose-only effect, or another doubt; inactive means no such curve, though single readings can be large; an effect the other way counts as inactive or inconclusive.

SMILES | Giardia killer | p53 reactivation | VP16 counter | ELG1 repair inh | RORg inh | BRCA1 expr up
CN(CC(=O)Nc1cccc2ccccc12)C(=O)c1ccc(F)cc1F | 10.6 | -5.6% | . | -0.1% | . | -0.9%
CCOC(=O)C1CSC(Cc2ccc(OCc3ccc([N+](=O)[O-])cc3)cc2)N1 (configuration not stated) | . | . | ? | . | 14.1µM* | .
CCCCC(CC)C(=O)Nc1cc(C(=O)NCCC)ccc1N1CCC2(CC1)CC(c1ccccc1)=NO2 (configuration not stated) | 12.9 | . | 0.5% | ? | 15.0% | -1.1%
Cc1[nH]c2ccccc2c1C(=O)CSc1ccc(F)cc1 | -0.9 | ? | 1.6% | ? | 14.3% | 52.3%
CC(C)(C)OC(=O)N[C@@H](COCc1ccccc1)C(=O)N[C@@H](CO)[C@H](O)[C@@H]1C[C@@H]1C(=O)NC1CCCCC1 | -10.0 | . | 0.3% | -1.4% | -0.6% | -7.2%
CC(C)NC(=O)c1onc(CSc2cccc3ccccc23)c1C(=O)O | -22.4 | 2.4% | ? | -1.0% | 17.8µM* | 0.2%
COc1ccc(/C=C/C(=O)c2c(C)cc(C)[nH]c2=O)c2ccccc12 | -7.9 | -1.9% | 14.1µM* | ? | ? | -55.9%
CCCC(=O)Nc1ccc(C(=O)NN=C(C2CC2)C2CC2)cc1 | 4.1 | -4.0% | -20.5% | -7.4% | -1.0% | -17.4%
COc1cc(CN2CCSCC2)c([N+](=O)[O-])cc1OC | -16.8 | 7.0% | -1.3% | -19.0% | 4.6%[1.91 µM] | -16.5%
Cc1ccc(/C=N/n2c(-c3ccncc3)n[nH]c2=S)cc1 | 4.8 | 3.8% | 12.6µM* | ? | 8.91µM* | 17.2%
O=c1c2ccccc2nc2c3ccccc3c(Cl)nn12 | . | 2.3% | 3.0% | -2.3% | ? | .
CCCCNC(=O)CSc1nc2ccc(N3CCOCC3)cc2c(=O)n1CCc1ccccc1 | 0.9 | ? | 7.94µM* | ? | 7.94µM* | -12.2%
CCOc1ccc(-n2c(CCc3ccccc3)n[nH]c2=S)cc1 | -7.9 | 0.6% | ? | 2.5% | ? | 1.1%
CCCCc1ccc(NC(=O)Nc2cnccn2)cc1 | -14.3 | -2.8% | 1.5% | ? | ? | 67.0%
O=C(NCCc1ccccc1)C(=O)NCC1CCCO1 (configuration not stated) | -8.9 | 21.9% | 17.1% | ? | 12.5% | 12.6µM*
CN1/C(=C/C(=S)NC(=O)C2(C)CC2(Cl)Cl)C(C)(C)c2ccccc21 (configuration not stated) | 31.1 | 1.5% | ? | ? | 4.47µM* | -9.0%
O=C(N/N=C/c1cc(Cl)ccc1O)c1ccc(Br)cc1 | 10.1 | ? | ? | ? | 2.82µM* | -60.5%
Cc1ccc(COc2ccccc2-c2cc(C(=O)N/N=C/c3cccnc3)[nH]n2)cc1 | -1.6 | -1.3% | ? | 23.1µM* | -44.6% | -96.1%
S=C(N/N=C/c1cccc2ccccc12)Nc1cccc(Cl)c1 | 4.8 | -0.4% | 7.94µM* | -10.9% | 0.447µM* | -42.9%
CC(NC(=O)COC(=O)/C=C/c1ccc([N+](=O)[O-])cc1)c1ccccc1 (configuration not stated) | -5.0 | 1.2% | -4.9% | -1.5% | 2.3%[10 µM] | -2.9%
Fc1ccc(Nc2nc(N3CCOCC3)nc(N3CCOCC3)n2)cc1Cl | 34.8 | -1.5% | -1.2% | ? | -10.3% | -13.2%
O=C(C1COc2ccccc2O1)N1CCc2ccccc21 (configuration not stated) | 5.0 | 8.2% | 17.9% | ? | 11.6% | 11.2µM*
C=CCNc1nc(NCC)nc(N2CCOCC2)n1 | 8.4 | 5.0% | -23.3% | 3.6% | 2µM* | -8.6%
CCOC(=O)C1=C(C)NC(=S)NC1c1ccc(C)s1 (configuration not stated) | 8.1 | -5.3% | ? | 18.0% | 8.91µM* | -0.6%
CCCCN(C=O)c1c(CC)nc2c(OCc3ccc(S(C)(=O)=O)cc3)cccn12 | . | . | . | . | . | 18.0%
SMILES | Giardia killer | p53 reactivation | VP16 counter | ELG1 repair inh | RORg inh | BRCA1 expr up
Cc1ccc2cc(CCNC(=O)C(C)C)c(=O)[nH]c2c1 | ? | 1.4% | 17.2% | ? | ? | 2.1%
COC(=O)c1ccc(NC(=S)NC2CCCCC2C)cc1 (configuration not stated) | -28.3 | 11.8% | 3.55µM* | -8.2% | 7.94µM* | -18.0%
S=C(Nc1ccc2nsnc2c1)N1CCCCCC1 | -20.5 | -2.0% | 4.7% | 0.2% | 14.4% | ?
CCCCCCCC(=O)N/N=C(\C)c1ccc(O)cc1O | -3.0 | -0.3% | 11.2µM* | ? | 7.08µM* | -60.1%
S=c1[nH]nc(-c2ccccn2)n1/N=C/c1ccc(Cl)c(Cl)c1 | 2.3 | 6.5% | -23.4% | -4.9% | 7.08µM* | -7.2%
CCOc1ccccc1CN1CCN(Cc2ccc3cccc(OC)c3n2)CC1CCO (configuration not stated) | 13.1 | -32.7% | -8.3% | -4.8% | -0.5% | -24.0%
NC(Cc1ccccc1)c1csc(Nc2ccc(C(F)(F)F)cn2)n1 (configuration not stated) | . | . | . | . | . | -20.9%
O=C(COC(=O)c1cccc(Br)c1)NCCc1ccccc1 | 16.0 | 6.4% | -10.5% | 6.4% | -22.6% | 49.8%
O=C(/C=C/c1ccco1)NC(=S)Nc1ccc(Cl)cn1 | 11.8 | ? | ? | ? | 8.91µM* | 19.5%
CC(=O)c1ccc(NC(=O)CC(NCCC2=CCCCC2)C(=O)O)cc1 (configuration not stated) | -6.9 | -10.1% | -2.4% | -8.5% | -1.8% | -13.8%
Cc1ccc(C(C)C)c(OCCSc2nc(-c3ccccc3F)nc3cc(=O)[nH]n23)c1 | . | . | . | . | . | -3.0%
Cc1ccc2c(c1)nnn2C1CCN(S(=O)(=O)c2ccc(C(=O)N3CC(C)CC(C)C3)cc2)CC1 (configuration not stated) | -20.4 | -16.7% | -6.6% | 20.6µM* | 13.2% | -39.6%
COC(=O)c1ccc(C2=NOC(C)(c3nnc(-c4cccc(Cl)c4)o3)C2)cc1 (configuration not stated) | 5.9 | . | . | . | . | -0.6%
Fc1ccc(C2c3cccn3CCN2C(=S)Nc2cccc(F)c2)cc1 (configuration not stated) | -26.7 | 0.6% | -65.8% | ? | 10µM* | -40.9%
C=CCn1c(COc2ccccc2)nnc1SCC(=O)N/N=C/c1cc(Cl)ccc1O | 0.1 | . | ? | . | 12.6µM* | -31.5%
COC(=O)C1CCCCN1C(=O)c1cccc(OC2CCN(C(=O)C3CC3)CC2)c1 (configuration not stated) | 3.4 | 6.4% | -2.5% | -6.5% | 6.2% | -8.9%
COc1ccc(S(=O)(=O)NC(CC(=O)O)c2ccco2)cc1 (configuration not stated) | 12.4 | -2.4% | -3.9% | -3.3% | -1.1% | -2.1%
CCOC(=O)c1c(C)c(C(=O)NCc2cccnc2)c(C)n1C | 0.0 | 1.8% | -0.6% | 7.3% | 5.6% | -5.6%
CCOC(=O)c1cnc2ccc(OC)cc2c1NCCc1ccc(OC)c(OC)c1 | -10.2 | 2.6% | -7.6% | 20.6µM* | -3.4% | -7.5%
COc1ccccc1N(C)S(=O)(=O)c1ccc(C(=O)Nc2ccc3nc(C)sc3c2)cc1 | 6.5 | 21.9% | -17.7% | 25.9µM* | ? | -79.0%

Bioassay records from PubChem BioAssay.
